Here are results for six compounds from PubChem BioAssay (EPA / NIEHS).

Inconclusive results are not listed. The source made the active and inactive calls. How the source made its calls, unless noted: active means hit-call score of the fitted dose curve at least 0.9, where 1 is the maximum; inactive means score below 0.9.

Broadly, the AC50 is the midpoint of the concentration-response curve, whichever way the signal moves.

Read-out in one experiment: Monocyte Chemoattractant Protein-1 (MCP1), CCL2 (gene 6347)
The experiment can be described thus: BSK_3C_MCP1: BioMAP Diversity Plus: 3C Assay for Monocyte Chemoattractant Protein-1 (MCP1) Biomarker Activity (AID 2283017). Particulars: primary human endothelial cells (HUVEC); actives raise or lower the signal. A digest of the protocol:
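Using human vascular primary endothelium, researchers measured MCP-1 by ELISA 24 h after treatment, with DMSO serving as negative control for bidirectional fitting.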
With `S=C(NC1CCCCC1)NC1CCCCC1`, the outcome was inactive.

In the case of `C/C=C\C/C=C/CCCCCCCCOC(C)=O`, the result was inactive.

As for `c1ccc(-c2ccccn2)nc1`, the outcome was inactive.

Read-out in a further experiment: Monocyte Chemoattractant Protein-1 (MCP1), CCL2 (gene 6347)
The experiment can be described thus: BSK_4H_MCP1: BioMAP Diversity Plus: 4H Assay for Monocyte Chemoattractant Protein-1 (MCP1) Biomarker Activity (AID 2283018). Particulars: primary human endothelial cells (HUVEC); actives raise or lower the signal. A digest of the protocol:
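Endothelial cells from umbilical vein were treated with test chemical, then after 24 h MCP-1 levels were quantified by ELISA; endpoint values came from bidirectional fitting with DMSO as baseline of activity.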
Consider `S=C(NC1CCCCC1)NC1CCCCC1`, for which the outcome was inactive.

With `C/C=C\C/C=C/CCCCCCCCOC(C)=O`, the result was inactive.

In the case of `c1ccc(-c2ccccn2)nc1`, the AC50 was 20 µM (active).

Read-out in the next experiment: Human Leukocyte Antigen - DR isotype (HLADR), HLA-DRA (gene 3122)
The experiment can be described thus: BSK_3C_HLADR: BioMAP Diversity Plus: 3C Assay for Human Leukocyte Antigen - DR isotype (HLADR) Biomarker Activity (AID 2283019).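 On outcome: ELISA of cell-surface HLA-DR on HUVEC 24 h after dosing.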 Particulars: primary human endothelial cells (HUVEC); actives raise or lower the signal. An outline of the steps: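 Compound added to primary HUVEC cultures, 24 h incubation, then HLA-DR determined by ELISA; endpoint derived by bidirectional fitting relative to DMSO negative control.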
With `S=C(NC1CCCCC1)NC1CCCCC1`, the outcome was inactive.

For `C/C=C\C/C=C/CCCCCCCCOC(C)=O`, the AC50 was 27 µM (active).

With `c1ccc(-c2ccccn2)nc1`, the result was inactive.

Read-out in another experiment: Interleukin-8 (IL8), CXCL8 (gene 3576)
The experiment can be described thus: BSK_3C_IL8: BioMAP Diversity Plus: 3C Assay for Interleukin-8 (IL8) Biomarker Activity (AID 2283020). As to conditions: primary human endothelial cells (HUVEC); actives raise or lower the signal. An outline of the steps: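 Endothelial primary cells of human umbilical vein origin are dosed with chemical; after 24 h the IL-8 biomarker is measured by ELISA, and concentration–response is fitted in both directions versus DMSO.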
As to `S=C(NC1CCCCC1)NC1CCCCC1`, the outcome was inactive.

Regarding `C/C=C\C/C=C/CCCCCCCCOC(C)=O`, the result was inactive.

As for `c1ccc(-c2ccccn2)nc1`, the outcome was inactive.

Read-out in the next experiment: Monokine induced gamma interferon (MIG), CXCL9 (gene 4283)
The experiment is described as follows: BSK_3C_MIG: BioMAP Diversity Plus: 3C Assay for Monokine induced gamma interferon (MIG) Biomarker Activity (AID 2283021). As to conditions: primary human endothelial cells (HUVEC); actives raise or lower the signal. A digest of the protocol:
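Endothelial primary cells (human umbilical vein) are dosed with test chemical in the 3C system. MIG levels are measured by ELISA at 24 h and fitted in both directions relative to DMSO.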
Consider `S=C(NC1CCCCC1)NC1CCCCC1`, for which the result was inactive.

`C/C=C\C/C=C/CCCCCCCCOC(C)=O`: the result was inactive.

Take `c1ccc(-c2ccccn2)nc1`: the result was inactive.

For the next experiment, the target named is human Vitamin D Receptor (VDR), VDR (gene 7421) (UniProt P11473). The experiment can be described thus: ATG_VDR_TRANS: Attagene TRANS-FACTORIAL HepG2 Assay for human Vitamin D Receptor (VDR) (AID 2283022; active means hit-call score of the fitted dose curve at least 0.9, where 1 is the maximum).
Sequence of human Vitamin D Receptor (VDR), VDR (gene 7421) (P11473 whole entry, looked up): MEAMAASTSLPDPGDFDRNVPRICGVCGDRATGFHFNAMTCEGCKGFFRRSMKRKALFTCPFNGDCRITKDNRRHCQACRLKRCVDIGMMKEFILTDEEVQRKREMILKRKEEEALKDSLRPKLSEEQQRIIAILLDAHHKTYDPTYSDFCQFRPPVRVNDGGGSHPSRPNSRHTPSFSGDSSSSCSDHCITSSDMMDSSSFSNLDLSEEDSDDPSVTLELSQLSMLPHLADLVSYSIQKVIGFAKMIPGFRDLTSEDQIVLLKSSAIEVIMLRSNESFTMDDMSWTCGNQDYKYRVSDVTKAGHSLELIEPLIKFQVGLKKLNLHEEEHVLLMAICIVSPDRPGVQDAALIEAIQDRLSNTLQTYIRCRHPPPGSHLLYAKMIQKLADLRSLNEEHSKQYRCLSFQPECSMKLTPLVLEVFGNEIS
Settings: not given
A digest of the protocol:
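Multiplexed TRANS reporter in HepG2; 24 h treatment; reporter mRNA by RT-PCR plus capillary electrophoresis; upregulation scored relative to DMSO.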
With `Nc1ccc(N=Nc2ccccc2)c(N)n1`, the compound was classed as inactive.

`S=C(NC1CCCCC1)NC1CCCCC1`: the outcome was inactive.

Regarding `N#CCc1ccc(Cl)cc1Cl`, the compound was called inactive.

In the case of `CCc1c(C(=O)O)c(=O)cnn1-c1ccc(Cl)cc1`, the result was inactive.

Turning to `C/C=C\C/C=C/CCCCCCCCOC(C)=O`, the compound was classed as inactive.

In the case of `c1ccc(-c2ccccn2)nc1`, the outcome was inactive.

Read-out in another experiment: not listed separately
The experiment can be described thus: BSK_3C_SRB: Viability Assessment in the BioMAP Diversity Plus: 3C Assay (AID 2283023).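 Further: fitted both ways against DMSO so a hit may be signal rise or drop.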 Particulars: primary human endothelial cells (HUVEC). An outline of the steps:
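Overt cytotoxicity is gauged in parallel confluent HUVEC cultures by SRB total-protein staining at the time of biomarker measurement, 24 h after dosing. Gain or loss of signal is fitted versus DMSO.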
With `S=C(NC1CCCCC1)NC1CCCCC1`, the result was inactive.

With `C/C=C\C/C=C/CCCCCCCCOC(C)=O`, the result was inactive.

Take `c1ccc(-c2ccccn2)nc1`: the outcome was inactive.

Read-out in another experiment: Matrix Metallopeptidase 1 (MMP1), MMP1 (gene 4312)
The experiment is described as follows: BSK_BE3C_MMP1: BioMAP Diversity Plus: BE3C Assay for Matrix Metallopeptidase 1 (MMP1) Biomarker Activity (AID 2283024). As to conditions: primary human bronchial epithelial cells; actives raise or lower the signal. A digest of the protocol:
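MMP1 signal, measured by ELISA after a 24 h chemical exposure of human primary bronchial epithelial cells, is analysed with bidirectional fitting using DMSO as negative control.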
For the compound `S=C(NC1CCCCC1)NC1CCCCC1`, the outcome was inactive.

`C/C=C\C/C=C/CCCCCCCCOC(C)=O`: the result was inactive.

With `c1ccc(-c2ccccn2)nc1`, the result was inactive.

Read-out in another experiment: not listed separately
The experiment can be described thus: BSK_3C_Vis: BioMAP Diversity Plus: 3C Assay for Morphology Visualization (AID 2283025).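 Further: fitted both ways so gain or loss versus DMSO counts.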 As to conditions: primary human endothelial cells (HUVEC). A digest of the protocol:
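Morphology read by light microscopy serves as a background control for the multiplexed 3C assay in human umbilical vein endothelial cells, taken 24 h after dosing, with DMSO as the negative control and bidirectional curve fitting.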
For the compound `S=C(NC1CCCCC1)NC1CCCCC1`, the outcome was inactive.

For the compound `C/C=C\C/C=C/CCCCCCCCOC(C)=O`, the result was inactive.

For the compound `c1ccc(-c2ccccn2)nc1`, the result was inactive.

Read-out in another experiment: Pselectin, SELP (gene 6403)
The experiment is described as follows: BSK_4H_Pselectin: BioMAP Diversity Plus: 4H Assay for Pselectin Biomarker Activity (AID 2283026). As to conditions: primary human endothelial cells (HUVEC); actives raise or lower the signal. An outline of the steps: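 Endothelial primary cells (human umbilical vein) are dosed, incubated 24 h, and assayed for surface P-selectin by ELISA; responses in either direction are fitted relative to the DMSO negative control.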
As for `S=C(NC1CCCCC1)NC1CCCCC1`, the result was inactive.

Turning to `C/C=C\C/C=C/CCCCCCCCOC(C)=O`, the AC50 was 20 µM (active).

Consider `c1ccc(-c2ccccn2)nc1`, for which the outcome was inactive.

Read-out in a further experiment: not listed separately
The experiment can be described thus: BSK_4H_SRB: Viability Assessment in the BioMAP Diversity Plus: 4H Assay (AID 2283027).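 Further: cells exposed to compound for 24 h before staining.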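 On AC50: curves fitted both ways versus DMSO so AC50 may be loss or gain.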 Particulars: primary human endothelial cells (HUVEC). An outline of the steps:
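Cytotoxicity read-out in primary human endothelial cells: after 24 h compound exposure, cells were TCA-fixed (10%), stained with 0.1% SRB and absorbance taken at 560 nm. Values fitted in both directions relative to DMSO.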
Turning to `S=C(NC1CCCCC1)NC1CCCCC1`, the result was inactive.

As to `C/C=C\C/C=C/CCCCCCCCOC(C)=O`, the AC50 was 12.7 µM (active).

On to `c1ccc(-c2ccccn2)nc1`, for which the result was inactive.

Read-out in a further experiment: not listed separately
The experiment can be described thus: BSK_BE3C_SRB: Viability Assessment in the BioMAP Diversity Plus: BE3C Assay (AID 2283028). Particulars: primary human bronchial epithelial cells. A digest of the protocol:
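SRB total-protein staining (0.1%, after TCA fixation) of chemically dosed human bronchial epithelial primary cells at 24 h; DMSO serves as the negative control for bidirectional curve fitting.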
With `S=C(NC1CCCCC1)NC1CCCCC1`, the outcome was inactive.

For the compound `C/C=C\C/C=C/CCCCCCCCOC(C)=O`, the result was inactive.

On to `c1ccc(-c2ccccn2)nc1`, for which the outcome was inactive.

Read-out in the next experiment: Thrombomodulin, THBD (gene 7056)
The experiment can be described thus: BSK_3C_Thrombomodulin: BioMAP Diversity Plus: 3C Assay for Thrombomodulin Biomarker Activity (AID 2283029). As to conditions: primary human endothelial cells (HUVEC); actives raise or lower the signal. An outline of the steps: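 Endothelial cells from umbilical vein are dosed with test chemical and incubated 24 h. Thrombomodulin is then quantified by ELISA, with DMSO serving as negative control and activity baseline.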
On to `S=C(NC1CCCCC1)NC1CCCCC1`, for which the outcome was inactive.

For the compound `C/C=C\C/C=C/CCCCCCCCOC(C)=O`, the outcome was inactive.

For the compound `c1ccc(-c2ccccn2)nc1`, the result was inactive.
